Data taken from PubChem BioAssay (NCATS).
Several values for one entry are separate records, joined by “and”; a condition that tells them apart may be missing. Equal values may be shown once. Inconclusive results are not listed. Activity calls are given as the source filed them. Calls come from the whole dose curve; as a rule, active = well fitted curve in the direction sought with a large enough effect; inconclusive = small, poorly fitted or top-dose-only effect, or another doubt; inactive = no such curve, though single readings can be large; an effect the other way counts as inactive or inconclusive.

Columns and labels:
[1] = test system: Zika virus NS2B-NS3 protease (linked construct); experiment: Primary screen NINDS Rhodamine qHTS for Zika virus inhibitors (AID 1347160); note: nearly all actives have a fitted effect of over 55% in size
Procedure, shortened: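 Rhodamine110-peptide cleavage (1.5 µM substrate) by 25 nM linked NS2B-NS3 enzyme at pH 8.0 (Tris, Tween 20), after 15 min RT preincubation with compounds; 15-min fluorescence change normalized to controls and Hill-fitted.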

[2] = biological target: Calcium and integrin-binding protein 1 (Homo sapiens) (UniProt Q99828); experiment: Primary qHTS for Identification of Calcium Integrin Binding Protein 1 (CIB1) Competitor (AID 1508620);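 note: GST tagged CIB1 binding a fluorescein labelled alphaIIb integrin peptide tracer; top concentration of the series differs between compounds; % is set by controls: 0 for no effect and ±100 for the full control effect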
Procedure, shortened: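 CIB1-GST (1 uM final) and compound incubated 15 min at room temperature before adding FITC-alphaIIb peptide tracer (100 nM final). Competition for binding read by fluorescence polarization (ex 480, em 540) after another 15 min at room temperature.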

[3] = Primary qHTS for inhibitors of nuclear receptor binding SET domain protein 2 (NSD2) in an isogenic RCH-ACV NSD2 p.E1099K mutant (9B) (AID 1645876); note: nearly all actives have a fitted effect of over 70% in size; note: potency is the fitted concentration of half-maximal effect
[4] = biological target: Glutathione peroxidase 1 (Homo sapiens) (UniProt P07203); experiment: Primary qHTS Assay for Inhibitors of Recombinant Selenoprotein Glutathione Peroxidase 1 (GPX1) (AID 1845191); note: nearly all actives have a fitted effect of over 65% in size; for activity, negative = inhibition: % is set by controls: 0 for no effect and ±100 for the full control effect
Procedure, shortened: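 NADPH consumption tracked by fluorescence at 340/450 nm between t=0 and t=15 min, room temperature. Final mix: 10 nM GPX1, 100 nM glutathione reductase, 1 mM GSH, 0.5 mM NADPH, 0.5 mM cumene hydroperoxide, 0.01% BSA; 30 min compound–enzyme preincubation.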

[5] = biological target: Phospholipid hydroperoxide glutathione peroxidase GPX4 (Homo sapiens) (UniProt P36969); experiment: Primary qHTS Assay for Inhibitors of Recombinant Selenoprotein Glutathione Peroxidase 4 (GPX4) (AID 1845192); note: % is set by controls: 0 for no effect and ±100 for the full control effect; nearly all actives have a fitted effect of over 65% in size
Procedure, shortened: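 NADPH consumption followed by fluorescence at 340/450 nm, t=0 and after 15 min at room temperature. Reaction started with cumene hydroperoxide (0.5 mM final) after 30 min compound–GPX4 preincubation; final 200 nM GPX4, 100 nM GR, 1 mM GSH, 0.5 mM NADPH.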

[6] = biological target: Luciferin 4-monooxygenase (Photinus pyralis) (UniProt P08659); experiment: Primary firefly luciferase (FLuc) qHTS assay for identification of artifact compounds. (AID 1845220); details: outcome: dose series up to 54.1 µM unless noted; note: nearly all actives have a fitted effect of over 60% in size
Procedure, shortened: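 Compounds sat 15 min at room temperature with 10 uM luciferin and 10 uM ATP (pH 7.6 Tris acetate). Firefly luciferase (10 nM final) was then added, and luminescence was read 5 min later. Data normalized to no-enzyme and DMSO controls were Hill-fitted.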

[7] = Primary fluorescence-based thiol-reactive (MSTI) qHTS assay for identification of artifact compounds. (AID 1845221); note: nearly all actives have a fitted effect of over 65% in size; note: potency is the fitted concentration of half-maximal effect;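 for activity change, negative = thiol reactive: thiol-reactive compounds lower the probe fluorescence signal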
Procedure, shortened: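 Compounds were incubated 1 h at room temperature in the dark with the MSTI probe (4 uM) in PBS pH 7.4, 2% DMSO. Signals were normalized between Acetyl-MSTI and MSTI.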

[8] = test system: Nanoluciferase (engineered Oplophorus gracilirostris luciferase); experiment: Primary Nanoluciferase (NLuc) qHTS assay for identification of artifact compounds. (AID 1845222);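 note: 0% = DMSO and -100% = no enzyme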
Procedure, shortened: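 Luminescence from secreted NLuc (filtered, 1:55-diluted S16 cell medium) read 5 min after Nano-Glo substrate; compounds preincubated 15 min, RT. Hill fits of inhibition normalized to DMSO and no-enzyme.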

CRL-7250 = normal cell line; experiment: Cytotoxic Profiling of Annotated Libraries Using Quantitative High-Throughput Screening (AID 1296008); details: Five cell lines viability, CellTiter-Glo ATP luminescence, 48-72 h; max response: hits give low values; note: nearly all actives have a fitted effect of over 60% in size; note: potency is the fitted concentration of half-maximal effect; for max response: % is set by controls: 0 for no effect and ±100 for the full control effect
Procedure, shortened: (§1)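 Cytotoxicity was measured as CellTiter-Glo ATP luminescence, read after 10 min at room temperature. Compound treatment of the cells lasted 48 or 72 hr at 37 degrees Celsius in a qHTS format.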

HEK293 = experiment: as above; details: Five cell lines viability, CellTiter-Glo ATP luminescence, 48-72 h; max response: hits give low values
Procedure, shortened: as §1

HaCat = experiment: as above; details: Five cell lines viability, CellTiter-Glo ATP luminescence, 48-72 h; max response: hits give low values
Procedure, shortened: as §1

KB-3-1 = experiment: as above; details: Five cell lines viability, CellTiter-Glo ATP luminescence, 48-72 h; max response: hits give low values
Procedure, shortened: as §1

C33A = experiment: Primary qHTS to identify gynecologic anti-cancer compounds using libraries of approved drugs and bioactive compounds (AID 1345084); details: Gynecologic cancer cell panel viability, ATPlite luminescence, 48 h; series mostly up to 57.5 µM; note: nearly all actives have a fitted effect of over 55% in size; note: potency is the fitted concentration of half-maximal effect; for activity change, negative = cytotoxicity: % is set by controls: 0 for no effect and ±100 for the full control effect
Procedure, shortened: (§2)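 Luminescence from the ATPlite ATP-monitoring reagent indicates viable cell number; lower signal means cytotoxicity. Cells received compound 16 h after seeding and were exposed for 48 h across five concentrations.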

CASKI = experiment: as above; details: Gynecologic cancer cell panel viability, ATPlite luminescence, 48 h; series mostly up to 57.5 µM
Procedure, shortened: as §2

Es-2 = experiment: as above; details: Gynecologic cancer cell panel viability, ATPlite luminescence, 48 h; series mostly up to 57.5 µM
Procedure, shortened: as §2

Hek293T = experiment: as above; details: Gynecologic cancer cell panel viability, ATPlite luminescence, 48 h, control line for the selectivity index; series mostly up to 57.5 µM
Procedure, shortened: as §2

OV90 = experiment: as above; details: Gynecologic cancer cell panel viability, ATPlite luminescence, 48 h; series mostly up to 57.5 µM
Procedure, shortened: as §2

PA-1 = experiment: as above; details: Gynecologic cancer cell panel viability, ATPlite luminescence, 48 h; series mostly up to 57.5 µM
Procedure, shortened: as §2

Tov-21-G = experiment: as above; details: Gynecologic cancer cell panel viability, ATPlite luminescence, 48 h; series mostly up to 57.5 µM
Procedure, shortened: as §2

Tov112D = experiment: as above; details: Gynecologic cancer cell panel viability, ATPlite luminescence, 48 h; series mostly up to 57.5 µM
Procedure, shortened: as §2

Chain of Phospholipid hydroperoxide glutathione peroxidase GPX4 (Homo sapiens) (P36969 whole entry, looked up): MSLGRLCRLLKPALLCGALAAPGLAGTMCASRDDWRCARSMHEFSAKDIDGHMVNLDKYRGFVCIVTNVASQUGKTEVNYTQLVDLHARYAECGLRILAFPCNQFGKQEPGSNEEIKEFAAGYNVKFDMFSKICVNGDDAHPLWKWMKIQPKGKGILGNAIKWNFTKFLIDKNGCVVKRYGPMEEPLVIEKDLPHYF
Chain of Calcium and integrin-binding protein 1 (Homo sapiens) (Q99828 whole entry, looked up): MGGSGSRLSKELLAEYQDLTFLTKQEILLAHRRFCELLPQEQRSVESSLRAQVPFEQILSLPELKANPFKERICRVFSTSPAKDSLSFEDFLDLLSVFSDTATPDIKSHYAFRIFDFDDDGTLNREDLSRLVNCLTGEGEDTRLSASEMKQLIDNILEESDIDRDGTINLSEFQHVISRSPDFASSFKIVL
Chain of Glutathione peroxidase 1 (Homo sapiens) (P07203 whole entry, looked up): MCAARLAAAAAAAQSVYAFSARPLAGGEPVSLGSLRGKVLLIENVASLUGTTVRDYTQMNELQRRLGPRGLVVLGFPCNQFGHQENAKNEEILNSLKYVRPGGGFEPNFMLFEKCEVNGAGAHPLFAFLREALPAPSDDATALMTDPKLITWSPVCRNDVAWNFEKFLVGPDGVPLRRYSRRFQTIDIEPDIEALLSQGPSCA

N#Cc1ccc([C@H]2CCCC[C@H]2O)cc1C(F)(F)F
inactive: Potency [1] | Potency [2] | Potency [3] | Potency [4] | Potency [5] | outcome [6] | Potency [7] | Potency [8] | max response (CRL-7250) 1.6% | max response (HEK293) -11% | max response (HaCat) -7.91% | max response (KB-3-1) -5.63% | Potency (C33A) | Potency (CASKI) | Potency (Es-2) | Potency (Hek293T) | Potency (OV90) | Potency (PA-1) | Potency (Tov-21-G) | Potency (Tov112D)

CN(C)c1cc2c(cc1Sc1nc3c(N)nccc3n1CCNCC(C)(C)C)OCO2
active: Potency [3] 459 nM and 662 nM | Potency (CRL-7250) 1840 nM | Potency (HEK293) 580 nM | Potency (HaCat) 461 nM | Potency (KB-3-1) 731 nM | Potency (Hek293T) 1260 nM | Potency (PA-1) 1410 nM | Potency (Tov-21-G) 1410 nM
inactive: Potency [2] | Potency [4] | Potency [8] | Potency (Tov112D)

C#CCO[C@H]1CN2CCC1CC2
inactive: Potency [1] | Potency [2] | Potency [3] | Potency [4] | Potency [5] | outcome [6] | Potency [7] | Potency [8] | max response (CRL-7250) -0.287% | max response (HEK293) -18.5% | max response (HaCat) 2.85% | max response (KB-3-1) 2.91% | Potency (C33A) | Potency (CASKI) | Potency (Es-2) | Potency (Hek293T) | Potency (OV90) | Potency (PA-1) | Potency (Tov-21-G) | Potency (Tov112D)

CC(=O)OC[C@]12C[C@H](O)C(C)=C[C@H]1O[C@@H]1[C@H](O)[C@@H](O)[C@@]2(C)[C@]12CO2
inactive: Potency [1] | Potency [2] | Potency [4] | outcome [6] | Potency [7] | Potency [8]
active: Potency [3] 898 nM | Potency (CRL-7250) 4040 nM | Potency (HEK293) 1010 nM | Potency (HaCat) 10100 nM | Potency (KB-3-1) 2270 nM | Potency (C33A) 5620 nM | Potency (CASKI) 7940 nM | Potency (Es-2) 6310 nM | Potency (Hek293T) 1780 nM | Potency (OV90) 12600 nM | Potency (PA-1) 2000 nM | Potency (Tov-21-G) 8910 nM | Potency (Tov112D) 10000 nM

CC(=O)OC[C@]12C[C@H](O)C(C)=C[C@H]1O[C@@H]1[C@H](O)[C@@H](OC(C)=O)[C@@]2(C)[C@]12CO2
inactive: Potency [1] | Potency [2] | Potency [4] | outcome [6] | Potency [7] | Potency [8]
active: Potency [3] 6.4 nM | Potency (CRL-7250) 36 nM | Potency (HEK293) 8.1 nM | Potency (HaCat) 90.4 nM | Potency (KB-3-1) 32.1 nM | Potency (C33A) 447 nM | Potency (CASKI) 31.6 nM | Potency (Es-2) 199 nM | Potency (Hek293T) 89.1 nM | Potency (OV90) 12600 nM | Potency (PA-1) 1780 nM | Potency (Tov-21-G) 178 nM | Potency (Tov112D) 100 nM

CO[C@@H]1C[C@H](O[C@H]2CC[C@@]3(C)C(CCC4C3CC[C@]3(C)[C@@H](C5=CC(=O)OC5)[C@@H](OC(C)=O)CC43O)C2)O[C@H](C)[C@@H]1O[C@H]1O[C@H](CO[C@@H]2O[C@H](CO)[C@@H](O)[C@H](O)[C@H]2O)[C@@H](O)[C@H](O)[C@H]1O (stereo partly drawn)
active: Potency [3] 346 nM | Potency (CRL-7250) 491 nM | Potency (HEK293) 873 nM | Potency (HaCat) 1550 nM | Potency (KB-3-1) 979 nM | Potency (C33A) 631 nM | Potency (Es-2) 1260 nM | Potency (Hek293T) 2000 nM | Potency (PA-1) 2000 nM | Potency (Tov-21-G) 794 nM | Potency (Tov112D) 316 nM
inactive: Potency [1] | Potency [2] | Potency [4] | activity change, negative = thiol reactive [7] 43.8% [at 11.5 µM] | activity, negative = inhibition [8] 1.29% [at 11.6 µM]

C[C@H]1O[C@@H](O[C@H]2CC[C@]3(CO)C4CC[C@]5(C)[C@@H](C6=CC(=O)OC6)CC[C@]5(O)[C@@H]4CC[C@H]3C2)[C@H](O)[C@H](O)[C@@H]1O[C@@H]1O[C@H](CO)[C@@H](O)[C@H](O)[C@H]1O (stereo partly drawn)
inactive: Potency [2] | Potency [4] | Potency [5] | outcome [6] | Potency [8]
active: Potency [3] 608 nM | Potency [7] 3160 nM | Potency (CRL-7250) 1220 nM | Potency (HEK293) 1530 nM | Potency (HaCat) 5440 nM | Potency (KB-3-1) 1930 nM | Potency (C33A) 1120 nM | Potency (CASKI) 6310 nM | Potency (Es-2) 3550 nM | Potency (Hek293T) 3160 nM | Potency (PA-1) 3160 nM | Potency (Tov-21-G) 2820 nM | Potency (Tov112D) 1120 nM

CO[C@H]1C[C@H](O[C@H]2CC[C@@]3(C)C(=CCC4C3CC[C@]3(C)[C@@H](C5=CC(=O)OC5)CC[C@]43O)C2)O[C@@H](C)[C@@H]1O[C@@H]1O[C@H](CO[C@@H]2O[C@H](CO)[C@@H](O)[C@H](O)[C@H]2O)[C@@H](O)[C@H](O)[C@H]1O (stereo partly drawn)
inactive: Potency [1] | Potency [2] | Potency [4] | Potency [5] | activity change, negative = thiol reactive [7] 94.1% [at 11.5 µM] | activity, negative = inhibition [8] 3.27% [at 11.6 µM] | max response (CRL-7250) -12.8% | max response (HEK293) -7.06% | max response (HaCat) -7.84% | max response (KB-3-1) 4.69% | activity change, negative = cytotoxicity (C33A) 5.08% [at 11.6 µM] | activity change, negative = cytotoxicity (CASKI) 22.6% [at 11.6 µM] | activity change, negative = cytotoxicity (Es-2) -0.369% [at 11.6 µM] | activity change, negative = cytotoxicity (Hek293T) -20.2% [at 11.6 µM] | activity change, negative = cytotoxicity (OV90) 5.84% [at 11.6 µM] | activity change, negative = cytotoxicity (PA-1) 10.4% [at 11.6 µM] | activity change, negative = cytotoxicity (Tov-21-G) -1.43% [at 11.6 µM] | activity change, negative = cytotoxicity (Tov112D) -28.4% [at 11.6 µM]

COC1CC(O[C@H]2CC[C@@]3(C)C(CCC4C3CC[C@]3(C)[C@@H](C5=CC(=O)OC5)CC[C@]43O)C2)OC(C)C1O (stereo partly drawn)
inactive: Potency [1] | Potency [4] | Potency [5] | outcome [6] | Potency [7] | Potency [8]
active: Potency [3] 14.2 nM | Potency (CRL-7250) 31.7 nM | Potency (HEK293) 79.6 nM | Potency (HaCat) 178 nM | Potency (KB-3-1) 159 nM | Potency (C33A) 100 nM | Potency (CASKI) 141 nM | Potency (Es-2) 158 nM | Potency (Hek293T) 141 nM | Potency (OV90) 398 nM | Potency (Tov-21-G) 89.1 nM

C[C@H]1O[C@@H](O[C@H]2CC[C@]3(C=O)C4CC[C@]5(C)[C@@H](C6=CC(=O)OC6)CC[C@]5(O)[C@@H]4CC[C@]3(O)C2)C[C@@H](O)[C@@H]1O (stereo partly drawn)
active: Potency [3] 31.7 nM | Potency (CRL-7250) 22.4 nM | Potency (HEK293) 25.2 nM | Potency (HaCat) 502 nM | Potency (KB-3-1) 89.3 nM | Potency (C33A) 89.1 nM | Potency (CASKI) 355 nM | Potency (Es-2) 141 nM | Potency (Hek293T) 141 nM | Potency (OV90) 316 nM | Potency (Tov-21-G) 126 nM | Potency (Tov112D) 25.1 nM
inactive: Potency [1] | Potency [2] | Potency [4] | Potency [5] | outcome [6] | Potency [7] | Potency [8]
